The values that follow come from ChEMBL document CHEMBL3433997, “St. Jude Leishmania screening dataset” (2016).

This assay deals with Glucose transporter (Leishmania mexicana) (UniProt O61059). The experiment in a line: ST_JUDE_LEISH: Cytotoxicity at 2uM final concentration against transgenic Leishmania Mexicana promastigotes LmGT2 that are glucose transport deficient and complemented with the L. Mexicana glucose transporter 2. Activity is measured by DNA content using SYBR green in vitro. The format is functional.
As usually defined, the inhibition is the relative decrease from the control value, in per cent. Turning to `O=C(Nc1cccc(CN2CCCN(CC3CC3)CC2)c1)c1ccc(Cl)c(Cl)c1`, the inhibition was 12.6%.

As for `Cc1cccc2nc(-c3cccc(-c4ccc(NC(=O)Nc5ccc(Cl)c(Cl)c5)cc4)c3)[nH]c12`, the inhibition was 1.91%. Turning to `Cc1c2c(nn1-c1ccccc1)C(c1ccccc1)N(c1ccccc1)C2=O` (stereo not given), the inhibition is 0.75%.

`Cc1cc(N[C@@H](CC(C)C)C(=O)NCc2cccs2)nc(NCCc2ccc(F)cc2)n1`: the inhibition was 0.13%.

Regarding `CCN(CC)S(=O)(=O)n1ncc2c3c(N)nc(N)nc3ccc21`, the inhibition is -2.31%.

Regarding `O=C(Nc1ccc(Cl)cc1Cl)NC1CCN(CCCCCNC(=O)C2CC2c2ccc(Cl)c(Cl)c2)CC1` (stereo not given), the inhibition came out at 9.23%. Then `COCCNCc1ncsc1-c1ccc2c(Nc3ccc(Oc4ccccc4)cc3)ccnc2c1`, with 2.26%; and `O=C(Nc1cc2cc(-c3ccc(CN4CCCCC4)cc3)ccc2n2cnnc12)NC1CCCC1`, with 3.67%.

As to `O=C(NCC1CCN(C/C=C/c2ccccc2)CC1)Nc1ccc(Oc2ccccc2)cc1`, the inhibition was 2.71%.

As for `CCCCCn1c(Sc2ccc(C#N)c([N+](=O)[O-])c2)nnc1-c1ccc(Cl)cc1`, the inhibition is 0.12%. To `CCN(c1ccc(O)c(CN2CCCCC2)c1)c1ccc([N+](=O)[O-])cn1` belongs 0.72%. Then `Cc1ccc(-c2nc3cc(C(=O)NC4CCN(Cc5ccccc5)CC4)ccc3[nH]2)cc1`, with 0.96%; and `CS(=O)(=O)c1ccc(-c2cncc(Cl)n2)cc1`, with 10.2%; and `O=C(Nc1ccc(-c2cccc(-c3nc4cc(C(F)(F)F)ccc4[nH]3)c2)cc1)c1ccoc1`, with 3.22%. For `Clc1ccc(CNC2CCN(CC3CCCCC3)CC2)cc1`, the inhibition was determined as 10.2%. `CCC[C@@H]([C@@H](CC1CCCCC1)C(=O)N[C@H](C(=O)Nc1ccccn1)[C@H](C)CC)N(O)C=O`: the inhibition was 2.88%. To `O=C(Nc1ccc2c(c1)CCN2C1CCN(Cc2cccc3cc[nH]c23)C1)c1ccco1` (stereo not given) belongs 1.83%. To `N#Cc1ccc2c(c1)CCN(CCCn1c(-c3ccc4ccccc4c3)nc3ccncc31)CC2` belongs 10.4%; to `CC(C)(CNC(=O)/C=C/c1ccc(C(F)(F)F)cc1)CNc1cc(=O)c2ccccc2[nH]1`, 1.66%; to `COc1ccc(OC)c(NC(=O)CSc2nc(-c3ccccc3Cl)ns2)c1`, -1.15%. To `COc1cccc(CN(C(=O)Nc2ccccc2F)[C@H]2C[C@H]3C(=O)Nc4cc(F)ccc4C(=O)N3C2)c1` belongs 5.37%; to `NC(=O)c1ccccc1OCC(=O)Nc1cccc(-c2ccc(-c3nc4cc(C(F)(F)F)ccc4[nH]3)cc2)c1`, 2.79%. Take `Cc1cccc2nc(-c3ccc(-c4cccc(NC(=O)NCc5cccc(F)c5)c4)s3)[nH]c12`: the inhibition was -1.14%. To `C=C(C)Cn1cc(C2CCN(CCCCNC(=O)c3sc(-c4ccc(Cl)cc4Cl)nc3CO)CC2)c2ccccc21` belongs 0.05%; to `COc1ccccc1-n1c(-c2ccc3ccccc3c2)csc1=NC(=O)c1ccccc1`, -4.04%; to `COCCNCc1ccc(-c2cccc(CNc3ccc(OC)cc3)c2)cc1`, 5.16%. To `CCN1CCC(NCc2ccc(-c3ccc(Cl)s3)cc2)CC1` belongs -1.7%; to `CC(=O)Nc1ccc(CN2CCC(CNC(=O)c3cc(-c4cccc(C(F)(F)F)c4)cs3)C2)cc1` (stereo not given), -5.57%; to `CCn1ccc2c(N3CCCS3(=O)=O)cc(C(=O)N[C@@H](Cc3ccccc3)[C@H](O)CNC(C)(C)c3cccc(OC)c3)cc21`, 1.49%. Then `O=C(/C=C/c1ccc(Cl)c(Cl)c1)NCCCCCN1CCCN(C(=O)Nc2cccc(C(F)(F)F)c2)CC1`, with 3.62%. For `Clc1ccc(CCNCCCCCCNCCc2ccc3c(c2)OCO3)cc1`, the inhibition was 7.21%. Then `O=[N+]([O-])c1ccc(N/C(=N\c2ccccc2Br)NCCOc2ccccc2)c(O)c1`, with -2.35%.

As to `CCCCNC(=O)C(C)NC(=O)c1ccc(O)c(-c2ccc(Cl)c(Cl)c2)c1` (stereo not given), the inhibition is 0.05%. Then `O=C(Nc1ccc(-c2ccccc2)c(OCCN2CCNCC2)c1)c1ccc(-c2ccc(Cl)cc2)cc1`, with 3.11%. Then `Cc1ccc(C)c2sc(N(CCCn3ccnc3)C(=O)C=Cc3cccs3)nc12`, with -1.56%; and `O=S(=O)(Nc1cc2c(cc1O)CCN(C1CCC1)CC2)c1ccc(-c2ccc(F)cc2)cc1`, with 3.1%; and `N=C(N)NN=Cc1c2ccccc2c(Cl)c2ccc(Cl)cc12`, with 104%.

For the molecule `COc1ccc(CNC(=O)Nc2cccc(-c3csc(NC(=N)N)n3)c2)cc1`, the inhibition turned out to be 1.03%. Consider `CCCc1cc(NCc2ccncc2)nc(Nc2ccc(F)cc2)n1`, for which the inhibition turned out to be 2.99%. Then `CC(=O)c1sc(Cc2nc3ccccc3s2)nc1C`, with -1.55%.
